Assay outcomes deposited in PubChem by National Center for Advancing Translational Sciences (NCATS).
NPC1 promoter act – NPC1 promoter activation. Potency, µM (titrated, usually from 9.22 µM), usual class: activators. Huh7 NPC1 promoter luciferase reporter, 24 h. actives 2.4% (n = 320,000). AID 485313; further: nearly all actives have a fitted effect of over 60% in size
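NPC1 promoter–luciferase Huh7 cells; 24 h compound; luminescence.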
Rab9 prom act – activators of Rab9 promoter; Huh7 Rab9 promoter-luciferase reporter, luminescence, 24 h; actives 2.8% (n = 320,000); Potency, µM (series often up to 9.22 µM), actives largely listed as activators; further: nearly all actives have a fitted effect of over 60% in size
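Luciferase signal after 10 min detection reagent at ambient indicates Rab9 promoter upregulation; stably transfected Huh7 cells were treated 24 h with compound in DMSO at 37 °C, 5% CO2.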
FLuc counter – counter-screen for miR-21 project: firefly luciferase inhibitors or activators; P08659; purified FLuc, Km substrates, luminescence inhibition; Potency, µM (doses to about 57.5 µM), hits mostly inhibitors; actives 6.9% (n = 360,000); further: nearly all actives have a fitted effect of over 55% in size
Target sequence (P08659 whole entry, looked up): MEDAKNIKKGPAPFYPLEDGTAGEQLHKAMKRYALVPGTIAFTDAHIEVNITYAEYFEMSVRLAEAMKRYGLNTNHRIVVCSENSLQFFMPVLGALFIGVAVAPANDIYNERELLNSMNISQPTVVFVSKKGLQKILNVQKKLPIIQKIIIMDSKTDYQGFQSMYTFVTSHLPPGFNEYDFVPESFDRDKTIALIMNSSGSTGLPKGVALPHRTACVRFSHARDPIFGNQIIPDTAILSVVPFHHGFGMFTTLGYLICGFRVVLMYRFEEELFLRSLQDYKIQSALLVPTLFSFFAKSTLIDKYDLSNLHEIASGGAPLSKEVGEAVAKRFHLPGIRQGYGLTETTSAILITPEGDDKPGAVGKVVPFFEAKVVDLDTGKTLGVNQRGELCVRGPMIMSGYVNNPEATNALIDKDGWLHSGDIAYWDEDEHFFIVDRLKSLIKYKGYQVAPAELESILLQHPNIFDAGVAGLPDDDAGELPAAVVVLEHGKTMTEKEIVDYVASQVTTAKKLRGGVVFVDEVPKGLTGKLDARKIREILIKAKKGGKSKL
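Biochemical qHTS of compounds, final roughly 60 µM downward over six points, against 10 nM purified firefly luciferase using Km concentrations of substrates (10 uM D-luciferin, 10 uM ATP) in Tris acetate pH 7.5 buffer; luminescence output.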
ELG1 genotoxic – induces genotoxicity in HEK293T cells with luciferase-tagged ELG1 | HEK293T ELG1-luciferase reporter, luminescence, 16 h | Potency, µM (top dose mostly 46 µM), actives largely listed as activators | actives 1.3% (n = 330,000) | AID 504466; further: nearly all actives have a fitted effect of over 60% in size
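Genotoxic stress is detected as increased luminescence from luciferase-tagged ELG1 in HEK293T cells, measured with ONE-Glo after a 16 hr treatment at 37 °C.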
SMN2 splice enh – increases expression of the SMN2 splice variant | HEK293 SMN2-luciferase splicing reporter, luminescence, 30-36 h | Potency, µM (top dose mostly 46.1 µM), hits mostly activators | actives 2.8% (n = 210,000) | AID 1458; further: nearly all actives have a fitted effect of over 55% in size
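HEK293 cells carry an SMN2 minigene-luciferase reporter in which exon 7 inclusion puts luciferase in frame. Cells were seeded at 2000 cells/well, attached for 10-12 hours, then exposed to compounds for 30-36 hours at 37C before ONE-Glo luminescence.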
Large screens that a line does not name were inactive. Rows were chosen to be rich in hits. Some 7.5% of all compounds tested hit in one or more screens of this group. The call rests on the fitted dose curve; in most records, active means well fitted curve in the direction sought with a large enough effect; inconclusive means small, poorly fitted or top-dose-only effect, or another doubt; inactive means no such curve, though single readings can be large; an effect the other way counts as inactive or inconclusive.

COc1cccc(OCc2nc3ncc(Br)cc3[nH]2)c1	ELG1 genotoxic inconclusive, SMN2 splice enh inconclusive
CC(C)n1c(/N=C/c2c[nH]c3ccccc23)nc2ccccc21	FLuc counter 2.69µM
O=C(Nc1nnc(S(=O)(=O)N2CCN(c3ccc(F)cc3)CC2)s1)c1ccco1	FLuc counter 19µM (no result: SMN2 splice enh)
Cn1c(N)c(C(=O)Nc2ccc(-c3ccccc3)cc2)sc1=S	none (no result: SMN2 splice enh)
O=C(Nc1cccc(-c2nc3ccccc3[nH]2)c1)c1ccccn1	FLuc counter 13µM (no result: SMN2 splice enh)
COc1ccc(-c2nc(C#N)c(NCCCN3CCOCC3)o2)cc1	FLuc counter inconclusive
CC(=O)c1cccc(N=Cc2c(O)ccc3ccccc23)c1	FLuc counter inconclusive (no result: SMN2 splice enh)
CC(=O)Nc1ccc(OC[C@@H](O)CNC(C)C)cc1	none (no result: NPC1 promoter act, Rab9 prom act, FLuc counter, ELG1 genotoxic)
O=C(NCCc1cscn1)C1CCC(=O)N(Cc2ccc(Cl)cc2)C1 (stereo unspecified)	NPC1 promoter act inconclusive, Rab9 prom act inconclusive, FLuc counter 3µM, ELG1 genotoxic inconclusive (no result: SMN2 splice enh)
COc1cccc([C@H]2Nc3ccc(S(=O)(=O)Nc4cc(C)ccc4C)cc3[C@H]3C=CC[C@H]32)c1	none (no result: NPC1 promoter act, Rab9 prom act, ELG1 genotoxic)
CCCCNC(=O)C1CCN(Cc2ccc(OCc3ccccc3)cc2)CC1	NPC1 promoter act inconclusive, Rab9 prom act inconclusive, FLuc counter 19µM, ELG1 genotoxic inconclusive, SMN2 splice enh inconclusive
O=C(CSc1nc2ccccc2c2nc(-c3ccccc3)nn12)Nc1ccc(F)cc1	none (no result: NPC1 promoter act, Rab9 prom act, ELG1 genotoxic, SMN2 splice enh)
COc1cc(C(=O)Nc2ccc(C)cn2)ccc1OCC(=O)N1CCOCC1	FLuc counter 17µM (no result: SMN2 splice enh)
CCC(=O)Nc1cc(C(=O)O)ccc1Sc1ccc(C)cc1	none (no result: SMN2 splice enh)
CCCCN(CCCC)CCCNC(=O)c1ccc2nc(N3CCCCC3)sc2c1	none (no result: NPC1 promoter act, Rab9 prom act, ELG1 genotoxic)
CCCN(C(=O)C1CCN(S(=O)(=O)c2c(C)noc2/C=C/c2ccc(C)cc2)CC1)c1ccccc1F	none (no result: NPC1 promoter act, Rab9 prom act, ELG1 genotoxic, SMN2 splice enh)
CCc1ccc(OCc2ccc(C(=O)O)o2)cc1	NPC1 promoter act inconclusive, Rab9 prom act inconclusive, FLuc counter 2.1µM, ELG1 genotoxic inconclusive (no result: SMN2 splice enh)
Cc1cccc(-c2nc(C#N)c(N3CCCCCC3)o2)c1	FLuc counter 11µM, ELG1 genotoxic 16µM, SMN2 splice enh inconclusive
CC(=O)Nc1ccc(-c2csc(N3CCC(C(N)=O)CC3)n2)cc1	none (no result: NPC1 promoter act, Rab9 prom act, ELG1 genotoxic, SMN2 splice enh)
COc1ccc(-c2ccc(SCC(=O)Nc3cccc(C(C)=O)c3)nn2)cc1OC	FLuc counter 6.01µM (no result: SMN2 splice enh)
CSc1ccccc1OCc1cc(C(=O)N2CCC(Oc3cccnc3)CC2)no1	FLuc counter inconclusive (no result: SMN2 splice enh)
COc1cc(CNc2ccc(N3CCCCC3)cc2)ccc1OCC(=O)NC(C)(C)C	FLuc counter 5.36µM (no result: SMN2 splice enh)
O=C(N/N=C/c1ccsc1)c1c[nH]c2ccccc12	NPC1 promoter act 3.55µM, Rab9 prom act 2.82µM, FLuc counter 10.7µM, ELG1 genotoxic 16.4µM (no result: SMN2 splice enh)
c1ccc(Cc2cc(-c3ccccc3)on2)cc1	Rab9 prom act inconclusive, FLuc counter 12µM, ELG1 genotoxic inconclusive, SMN2 splice enh inconclusive
CCOC(=O)c1c(C)nc(-c2ccccc2)nc1N	Rab9 prom act inconclusive, ELG1 genotoxic 18µM (no result: SMN2 splice enh)
NCCc1ccn[nH]1	none
COc1cc(Cl)ccc1OCc1cc(C(=O)N2CCCCCC2)no1	FLuc counter inconclusive (no result: SMN2 splice enh)
CC(C)(C)c1ccc(-c2nc3[nH]c(=O)cc(NC(=O)c4ccco4)n3n2)cc1	NPC1 promoter act 4µM, Rab9 prom act 1.1µM, FLuc counter 0.43µM, ELG1 genotoxic inconclusive (no result: SMN2 splice enh)
CC(=O)/C(N=Nc1ccc2c(c1)OCCO2)=C(\C)O	FLuc counter 9.5µM, ELG1 genotoxic inconclusive
CCOc1ccc(OCc2ccc(C(=O)Nc3cccnc3)o2)cc1	NPC1 promoter act 0.56µM, Rab9 prom act inconclusive, FLuc counter inconclusive, SMN2 splice enh 7.9µM
COc1ccc(C)cc1NC(=O)Nc1ccc(C(=O)N2CCCC2)cc1	FLuc counter 13.5µM (no result: SMN2 splice enh)
CCSc1nnc(NC(=O)c2ccc(C)o2)s1	NPC1 promoter act inconclusive, Rab9 prom act inconclusive, FLuc counter 16.9µM, ELG1 genotoxic 18.4µM, SMN2 splice enh 15.8µM
Cn1c(-c2ccc(F)c(F)c2)cc2onc(-c3ccccc3)c2c1=O	NPC1 promoter act 0.79µM, Rab9 prom act 1.1µM, FLuc counter 1.3µM, ELG1 genotoxic 2.3µM (no result: SMN2 splice enh)
O=C(Nc1ccccc1)O/N=C/c1ccccc1Cl	FLuc counter inconclusive
COc1ccc(C(=O)CSc2nccn2C)c(OC)c1	NPC1 promoter act 4µM, Rab9 prom act 3.5µM, FLuc counter 13µM, ELG1 genotoxic inconclusive (no result: SMN2 splice enh)
Cc1c(C(=O)NNC(=S)Nc2ccc(S(N)(=O)=O)cc2)oc2ccccc12	FLuc counter inconclusive (no result: SMN2 splice enh)
COc1ccc(CCNC(=O)C(=O)N2CCCC2)cc1OC	FLuc counter inconclusive
COc1ccc2nc(NC(=O)CN3C(=O)NC4(CCCCC4)C3=O)sc2c1	FLuc counter 15.1µM (no result: SMN2 splice enh)
